Laboratory results from PubChem BioAssay AID624262 (National Center for Advancing Translational Sciences (NCATS), 2012).
The list shows a part of the results. Records with an inconclusive call do not appear. Activity calls are given as the source filed them. Calls come from the whole dose curve; as a rule, active = well fitted curve in the direction sought with a large enough effect; inconclusive = small, poorly fitted or top-dose-only effect, or another doubt; inactive = no such curve, though single readings can be large or run the other way.

assay: qHTS for Inhibitors of Glutaminase (GLS): Hit Confirmation in HRP Counterscreen; settings: HRP/glutamate oxidase coupled Amplex Red fluorescence counterscreen; series mostly up to 46.1 µM
Excerpt: Glutaminase (GLS) catalyzes the hydrolysis of glutamine into glutamate and ammonia. It plays a critical role in glutaminolysis, which is an important energy source for proliferating cells. It was shown that c-Myc, an oncogenic transcription factor known to regulate microRNAs and to stimulate cell proliferation, increases glutamine metabolism by stimulating the expression of GLS via direct suppression of miR23a and miR23b. […] GLS is also thought to play a pathogenic role on HAD using a human HIV-1 infected macrophage system. […] GLS inhibition limits glutamate release and provides neuroprotection against HIV-1 infected macrophages. […] The overall goal of this project is to identify small molecule inhibitors of GLS through quantitative high throughput screening (qHTS) of the MLSMR. A validated potent and selective inhibitor can be used as a tool molecule to further study the pharmacology of its target as well as explore its potential therapeutic application in cancer and inflammatory neurological disorders, such as HIV1-associated dementia (HAD) and multiple sclerosis. […]
3 uL of buffer are dispensed into black 1536-well plates and then 23 nL of compounds are transferred into the wells using a pin tool. […] The plate is quickly centrifuged before an initial read on the ViewLux is obtained. After a 30 min incubation at RT the plate is once again read on the ViewLux.

Structure (SMILES) | outcome
COc1cc(OC)c(S(=O)(=O)Nc2ccccc2C(=O)O)cc1S(=O)(=O)Nc1ccccc1C(=O)O | inactive
CCN1C(=O)c2cccc3c(S(=O)(=O)Nc4ccccc4O)ccc1c23 | inactive
